Hits are enriched below; roughly 3.4% of the tested compounds scored in any of these assays.
FBW7 activator: FBW7 E3 ligase activators, primary screen, biochemical, AlphaScreen, human | AID 1259310, 2017 | actives 0.13% (n = 650,000) | normalized activity (activation), % at 26.1 µM | AlphaScreen FBW7–phospho-cyclin E peptide binding, activator screen | F-box/WD repeat-containing protein 7 (Homo sapiens), Q969H0; in the data active = normalized activity above about 1.9%;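 also: purified mutant Fbw7 with reduced substrate affinity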
GPR151 ag: activators of human GPR151, primary screen, cell-based, PathHunter beta-arrestin, luminescence; G-protein coupled receptor 151 (Homo sapiens), Q8TDV0; PathHunter beta-arrestin GPR151 cells; activation, % at 11.2 µM; actives 1% (n = 650,000); AID 1508602, 2020; in the data active = activation above about 4.9%;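 also: 0% = median of compound wells and 100% = cells with positive control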
Target sequence (Q8TDV0 whole entry, looked up): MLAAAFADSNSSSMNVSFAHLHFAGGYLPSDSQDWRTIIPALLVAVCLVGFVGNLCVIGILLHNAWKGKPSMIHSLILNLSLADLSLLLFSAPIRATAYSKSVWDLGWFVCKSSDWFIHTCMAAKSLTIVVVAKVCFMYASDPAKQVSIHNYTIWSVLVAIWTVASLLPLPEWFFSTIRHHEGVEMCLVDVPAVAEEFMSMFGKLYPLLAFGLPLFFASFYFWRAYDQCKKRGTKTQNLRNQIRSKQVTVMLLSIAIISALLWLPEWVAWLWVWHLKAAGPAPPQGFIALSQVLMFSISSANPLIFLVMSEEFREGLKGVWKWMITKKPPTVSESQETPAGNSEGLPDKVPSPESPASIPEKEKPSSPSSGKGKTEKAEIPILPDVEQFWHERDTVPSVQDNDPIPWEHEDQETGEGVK
TEAD-YAP inh: TEAD-YAP interaction inhibition, primary screen, TEAD-YAP interaction inhibitor project, luminescence, HEK-TIYL cells | TEAD-Gal4/YAP UAS-luciferase luminescence | AID 1259422, 2018 | actives 1.4% (n = 640,000) | inhibition, % at 9.12 µM; in the data active = inhibition above about 32%;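 also: 0% = median of test compound wells and 100% = reference inhibitor wells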
MITF primary: MITF inhibitors, primary screen, biochemical, AlphaScreen, human | Microphthalmia-associated transcription factor (Homo sapiens), O75030 | AlphaScreen MITF homodimerization, bead proximity signal | inhibition, % at 2.6 µM | actives 0.91% (n = 650,000) | AID 1259374, 2018; in the data active = inhibition above about 50%;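 also: 0% = vehicle wells with protein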
The depositor's hits bear a star.

SMILES | FBW7 activator | GPR151 ag | TEAD-YAP inh | MITF primary
CCC(C)N1C(=O)S/C(=C/c2cc(C)n(-c3ccccn3)c2C)C1=O (stereo not drawn) | 0 | 2 | 41* | 7
Nc1cccc(-c2ncc(C(=O)NCc3ccccc3)s2)c1 | 0 | 1 | 3 | 11
CCCCNC(=O)/C(C#N)=C/c1ccc(F)cc1 | 0 | -1 | 7 | 17
COc1ccc(/C=C/C(=O)Nc2ccccc2C)cc1OC | 0 | 1 | 5 | 11
COc1ccccc1C(=O)Nc1ccc(S(=O)(=O)NC(C)C)cc1 | 0 | 1 | 9 | 0
COc1cc(C(=O)N/N=C(\C)c2cccs2)cc(OC)c1OC | 0 | 1 | 54* | 0
CC12CCC(C(=O)Nc3ccc(Cl)c(Cl)c3)(CC1=O)C2(C)C (stereo not drawn) | 0 | 2 | 8 | 2
CC1=NOC(=O)/C1=C/c1ccc(-c2ccc(C(=O)O)cc2)o1 | 0 | 0 | 7 | 57*
Nc1cc(C(F)(F)F)ccc1-n1cnc2ccccc21 | 0 | 1 | -6 | -10
CC(=O)c1ccc(C(=O)NCCOc2ccccc2)cc1 | 1 | -5 | 68* | 0
CN(CCc1ccccn1)C(=O)CCNC(=O)Cn1cnc2ccccc2c1=O | 0 | -1 | -8 | -24
Cc1cc(C(=O)Nc2ccc3c(c2)OCCO3)cs1 | 0 | -5 | 41* | 10
CCOc1ccc2c(c1)N(S(=O)(=O)c1ccc(NC(C)=O)cc1)C(C)(C)C=C2C | 0 | 0 | 73* | 6
CC(=O)c1ccc(NC(=O)CSc2nnc(-c3ccc4ccccc4n3)s2)cc1 | 0 | 1 | -16 | 18
O=C(CCCCC(=O)n1nnc2ccccc21)n1nnc2ccccc21 | 0 | 2 | -7 | -8
COc1cc(-c2nc3ccc(C(=O)NCCc4ccccc4)cc3nc2-c2cc(OC)c(OC)c(OC)c2)cc(OC)c1OC | 0 | 0 | 8 | 10
Cc1nn(-c2nc3ccccc3[nH]2)c(=O)c2ccccc12 | 0 | -9 | 97* | 2
Cn1nc(-c2ccc(Cl)cc2)cc1NC(=O)CCl | 0 | -2 | 46* | -1
Cc1cc(Cl)ccc1NC(=O)/C(C#N)=C/c1ccc(OCC(N)=O)c(Br)c1 | 0 | -1 | -3 | 5
Cn1cccc1/C=C1\CS/C(=C\c2cccn2C)C1=O | -1 | 1 | -11 | 68*
COc1cc2nc(-c3ccc(C(=O)NC4CC4)cc3)nc(Nc3ccc(Oc4ccccc4)cc3)c2cc1OC | 3.7* | 1 | 35* | -7
Cc1c(CNC2CCC(C)CC2)c(C(=O)O)c(C)n1Cc1ccccc1 (stereo not drawn) | 0 | 0 | -8 | 25
Cc1ccc(S(=O)(=O)N2CCCCC2CCNC(=O)C(=O)NCc2cccnc2)cc1 (stereo not drawn) | 1 | -1 | 36* | 2
Cc1nc2scc(C)n2c1C(=O)NC1CCC1 | 1.9* | -1 | 7 | 18
COc1cccc(OC)c1CN1CCC(N(C)Cc2ncc[nH]2)CC1 | 0 | -2 | 5 | 20
SMILES | FBW7 activator | GPR151 ag | TEAD-YAP inh | MITF primary
CC(=O)Nc1cccc(NC(=O)c2ccc(Br)s2)c1 | 0 | 0 | -48 | -2
COC(=O)c1ccc2nc(Nc3nc4ccc(OC)cc4s3)sc2c1 | 0 | 1 | 49* | -3
COc1ccc(NS(=O)(=O)c2c(C)cc(C)cc2C)cc1OC | 0 | 0 | 45* | 3
O=C(NC1CC1)c1ccc(-c2nc(NCCCN3CCCC3=O)c3ncn(-c4ccccc4)c3n2)cc1 | 0 | 0 | 64* | 1
CCOC(=O)c1ccc(NC(=O)c2ccc(C)c(S(=O)(=O)N3CCOCC3)c2)cc1 | 0 | 1 | 37* | 3
COCCn1c(C)cc(C(=O)CN2C(=O)NC(C)(c3ccc(C(C)(C)C)cc3)C2=O)c1C (stereo not drawn) | 0 | 1 | 36* | 2
Cc1ccc(NC(=O)c2cc(S(=O)(=O)NCCC3=CCCCC3)ccc2F)cc1F | 1 | -3 | 34* | 16
Cc1ncn(-c2ccc(Nc3nccc(-c4cncc(N5CCC(O)CC5)c4)n3)cc2)n1 | 0 | 0 | 74* | 5
